One sequence from publication PMC7862700, “An all-to-all approach to the identification of sequence-specific readers for epigenetic DNA modifications on cytosine” can be followed below.

What all share (assay): DAPPL (digital affinity profiling via proximity ligation, sequencing); 10 mM Tris-HCl pH 7.5, 50 mM NaCl, 1 mM DTT, 4% glycerol, room temperature, 30 min; GST-TFs on glutathione beads, 16-mer random dsDNA library, 0.1% formaldehyde crosslink after washing; high values mean tight binding
Holding throughout (settings): protein: recombinant; tags: N-terminal GST; dsDNA, one strand shown

In one assay the target is T1, ELK1 (Homo sapiens, UniProt P19419 1-428).
T1 sequence: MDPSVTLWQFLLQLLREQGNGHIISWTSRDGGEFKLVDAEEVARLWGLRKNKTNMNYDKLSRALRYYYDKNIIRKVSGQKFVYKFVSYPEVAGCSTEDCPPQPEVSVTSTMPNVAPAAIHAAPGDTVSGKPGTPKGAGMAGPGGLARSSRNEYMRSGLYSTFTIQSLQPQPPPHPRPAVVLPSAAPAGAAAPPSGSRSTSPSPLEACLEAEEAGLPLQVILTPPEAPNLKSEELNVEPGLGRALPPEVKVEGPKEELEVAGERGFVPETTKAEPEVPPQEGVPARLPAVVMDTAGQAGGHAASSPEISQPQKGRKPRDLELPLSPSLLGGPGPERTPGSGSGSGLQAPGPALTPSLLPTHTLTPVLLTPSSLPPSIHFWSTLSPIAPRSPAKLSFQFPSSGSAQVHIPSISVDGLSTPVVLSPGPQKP
The method, boiled down:
(§1)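 GST fusions of human transcription factors were expressed in yeast and captured with glutathione beads. Once given DNA barcodes and pooled alongside a tag-only sample, they were incubated for 30 min at room temperature with 200 nmole of a random double-stranded 16-mer DNA library in Tris/NaCl/DTT/glycerol buffer, then washed, crosslinked (0.1% formaldehyde), proximity-ligated, PCR-amplified and sequenced on an Illumina NextSeq500. The binding signal of each hexamer is its read frequency for a factor divided by its frequency for the tag-only sample.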

Another assay concerns the target T2, GABPA (Homo sapiens, UniProt Q06546 1-454).
T2 sequence: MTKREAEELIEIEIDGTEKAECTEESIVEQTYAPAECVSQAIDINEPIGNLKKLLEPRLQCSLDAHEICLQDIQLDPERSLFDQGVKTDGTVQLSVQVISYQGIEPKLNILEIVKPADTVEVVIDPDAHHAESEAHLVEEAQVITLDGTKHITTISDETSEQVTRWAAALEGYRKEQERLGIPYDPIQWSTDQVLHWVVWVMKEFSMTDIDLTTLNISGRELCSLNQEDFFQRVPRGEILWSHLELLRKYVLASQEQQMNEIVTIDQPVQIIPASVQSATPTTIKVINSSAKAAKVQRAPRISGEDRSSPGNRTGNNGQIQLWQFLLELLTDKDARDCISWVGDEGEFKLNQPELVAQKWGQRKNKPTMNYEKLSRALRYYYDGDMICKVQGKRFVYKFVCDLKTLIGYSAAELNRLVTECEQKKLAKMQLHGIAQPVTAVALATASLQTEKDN
The method, boiled down:
as §1

Another assay addresses ELF1 (Homo sapiens, UniProt P32519 1-619). The method, boiled down: as §1
A further assay addresses SPIB (Homo sapiens, UniProt Q01892 1-262). The method, boiled down:
as §1

A further assay deals with T3, FEV (Homo sapiens, UniProt Q99581 1-238).
T3 sequence: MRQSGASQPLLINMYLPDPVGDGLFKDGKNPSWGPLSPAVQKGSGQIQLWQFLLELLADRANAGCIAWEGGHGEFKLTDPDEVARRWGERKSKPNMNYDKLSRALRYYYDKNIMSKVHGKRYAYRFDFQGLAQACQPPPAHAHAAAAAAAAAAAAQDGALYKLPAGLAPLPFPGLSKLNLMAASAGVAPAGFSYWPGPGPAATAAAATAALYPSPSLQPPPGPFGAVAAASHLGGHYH
The method, boiled down: as §1

Another assay concerns the target ETV5 (Homo sapiens, UniProt P41161 1-510). The method, boiled down: as §1
A further assay concerns the target ELF4 (Homo sapiens, UniProt Q99607 1-663). A digest of the protocol:
as §1

The next assay has as its target T4, ELK4 (Homo sapiens, UniProt P28324-2 1-405).
T4 sequence: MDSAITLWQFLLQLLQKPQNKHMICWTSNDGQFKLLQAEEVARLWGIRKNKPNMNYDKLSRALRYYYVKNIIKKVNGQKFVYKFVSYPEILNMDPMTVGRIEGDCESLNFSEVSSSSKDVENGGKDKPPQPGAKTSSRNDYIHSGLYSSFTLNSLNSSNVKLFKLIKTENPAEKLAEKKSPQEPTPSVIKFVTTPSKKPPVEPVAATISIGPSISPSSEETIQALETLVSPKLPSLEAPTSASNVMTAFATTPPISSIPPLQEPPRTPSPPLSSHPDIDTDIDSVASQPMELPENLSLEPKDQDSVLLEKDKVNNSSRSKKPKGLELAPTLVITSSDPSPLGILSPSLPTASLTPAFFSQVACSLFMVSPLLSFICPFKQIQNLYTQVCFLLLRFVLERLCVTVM
The method, boiled down:
as §1

The next assay addresses ETV1 (Homo sapiens, UniProt P50549 1-477). A digest of the protocol: as §1
A further assay deals with T5, ERF (Homo sapiens, UniProt P50548 1-548).
T5 sequence: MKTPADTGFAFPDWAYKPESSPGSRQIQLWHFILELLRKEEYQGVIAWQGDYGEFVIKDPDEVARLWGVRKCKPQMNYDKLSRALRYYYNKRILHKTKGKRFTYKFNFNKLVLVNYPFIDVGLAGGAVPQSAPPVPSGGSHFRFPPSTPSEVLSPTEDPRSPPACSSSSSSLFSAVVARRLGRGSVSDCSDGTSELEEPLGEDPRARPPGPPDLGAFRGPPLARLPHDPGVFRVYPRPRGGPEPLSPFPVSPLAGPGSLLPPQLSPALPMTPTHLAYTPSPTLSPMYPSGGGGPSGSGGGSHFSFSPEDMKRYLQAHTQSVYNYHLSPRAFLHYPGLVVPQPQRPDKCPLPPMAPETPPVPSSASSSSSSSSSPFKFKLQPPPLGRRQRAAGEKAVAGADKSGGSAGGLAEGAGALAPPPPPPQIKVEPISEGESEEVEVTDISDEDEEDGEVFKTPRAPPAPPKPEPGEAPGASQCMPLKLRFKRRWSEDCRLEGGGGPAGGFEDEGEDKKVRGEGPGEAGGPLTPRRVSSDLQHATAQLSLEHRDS
The method, boiled down:
as §1

A further assay addresses T6, ETV3L (Homo sapiens, UniProt Q6ZN32 1-361).
T6 sequence: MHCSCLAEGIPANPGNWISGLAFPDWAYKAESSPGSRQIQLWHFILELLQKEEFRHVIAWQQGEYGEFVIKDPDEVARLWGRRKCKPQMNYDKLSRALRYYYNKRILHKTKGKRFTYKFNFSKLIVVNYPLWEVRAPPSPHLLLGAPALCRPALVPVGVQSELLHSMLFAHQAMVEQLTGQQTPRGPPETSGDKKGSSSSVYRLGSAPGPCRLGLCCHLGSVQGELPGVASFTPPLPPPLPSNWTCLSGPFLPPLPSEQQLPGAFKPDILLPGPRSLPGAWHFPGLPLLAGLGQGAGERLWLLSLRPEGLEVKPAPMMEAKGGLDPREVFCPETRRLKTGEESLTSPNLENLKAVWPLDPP
A digest of the protocol:
as §1

For a further assay, the target named is T7, ETV7 (Homo sapiens, UniProt Q9Y603 1-341).
T7 sequence: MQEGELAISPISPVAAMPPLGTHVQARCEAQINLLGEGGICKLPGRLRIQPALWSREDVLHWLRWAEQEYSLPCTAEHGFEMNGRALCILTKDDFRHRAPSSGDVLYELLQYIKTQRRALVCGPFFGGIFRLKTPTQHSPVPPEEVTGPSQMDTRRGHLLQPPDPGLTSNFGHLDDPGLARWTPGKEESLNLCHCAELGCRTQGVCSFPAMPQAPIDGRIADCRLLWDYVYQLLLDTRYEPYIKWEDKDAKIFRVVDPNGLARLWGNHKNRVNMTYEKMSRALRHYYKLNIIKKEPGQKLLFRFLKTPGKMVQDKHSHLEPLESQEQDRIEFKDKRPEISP
The method, boiled down: as §1

ELF4, sequence (Q99607 whole entry): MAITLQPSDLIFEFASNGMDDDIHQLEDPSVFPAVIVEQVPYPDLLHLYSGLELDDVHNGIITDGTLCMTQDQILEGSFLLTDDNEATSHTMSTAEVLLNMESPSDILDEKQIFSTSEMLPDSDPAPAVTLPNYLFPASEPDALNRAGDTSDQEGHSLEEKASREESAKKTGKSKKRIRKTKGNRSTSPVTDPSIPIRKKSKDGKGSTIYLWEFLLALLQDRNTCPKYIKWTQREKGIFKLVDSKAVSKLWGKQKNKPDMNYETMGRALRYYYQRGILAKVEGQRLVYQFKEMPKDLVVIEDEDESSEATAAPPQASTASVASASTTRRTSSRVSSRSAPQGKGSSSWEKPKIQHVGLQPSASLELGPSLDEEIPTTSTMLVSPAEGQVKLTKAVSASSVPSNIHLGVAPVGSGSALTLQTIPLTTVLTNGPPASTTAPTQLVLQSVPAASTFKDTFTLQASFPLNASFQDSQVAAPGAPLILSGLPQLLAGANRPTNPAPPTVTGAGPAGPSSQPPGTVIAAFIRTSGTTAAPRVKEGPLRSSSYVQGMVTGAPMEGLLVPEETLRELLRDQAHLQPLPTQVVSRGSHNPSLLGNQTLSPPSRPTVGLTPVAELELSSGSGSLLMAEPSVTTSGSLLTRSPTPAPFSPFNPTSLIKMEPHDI
ETV5, sequence (P41161 whole entry): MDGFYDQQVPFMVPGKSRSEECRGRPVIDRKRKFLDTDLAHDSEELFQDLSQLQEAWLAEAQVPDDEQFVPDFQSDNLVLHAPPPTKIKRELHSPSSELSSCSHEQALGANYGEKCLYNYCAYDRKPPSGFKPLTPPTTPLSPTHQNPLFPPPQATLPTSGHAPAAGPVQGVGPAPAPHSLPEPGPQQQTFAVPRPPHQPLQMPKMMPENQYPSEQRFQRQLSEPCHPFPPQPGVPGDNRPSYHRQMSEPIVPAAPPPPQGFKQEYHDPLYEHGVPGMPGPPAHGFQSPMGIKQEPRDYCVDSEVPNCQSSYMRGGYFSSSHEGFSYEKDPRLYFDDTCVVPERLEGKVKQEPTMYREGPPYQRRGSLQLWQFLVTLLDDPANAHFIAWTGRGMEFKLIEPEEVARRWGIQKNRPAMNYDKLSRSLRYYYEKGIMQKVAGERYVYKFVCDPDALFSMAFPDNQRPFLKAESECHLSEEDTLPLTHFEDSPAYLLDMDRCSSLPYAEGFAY
ELF1, sequence (P32519 whole entry): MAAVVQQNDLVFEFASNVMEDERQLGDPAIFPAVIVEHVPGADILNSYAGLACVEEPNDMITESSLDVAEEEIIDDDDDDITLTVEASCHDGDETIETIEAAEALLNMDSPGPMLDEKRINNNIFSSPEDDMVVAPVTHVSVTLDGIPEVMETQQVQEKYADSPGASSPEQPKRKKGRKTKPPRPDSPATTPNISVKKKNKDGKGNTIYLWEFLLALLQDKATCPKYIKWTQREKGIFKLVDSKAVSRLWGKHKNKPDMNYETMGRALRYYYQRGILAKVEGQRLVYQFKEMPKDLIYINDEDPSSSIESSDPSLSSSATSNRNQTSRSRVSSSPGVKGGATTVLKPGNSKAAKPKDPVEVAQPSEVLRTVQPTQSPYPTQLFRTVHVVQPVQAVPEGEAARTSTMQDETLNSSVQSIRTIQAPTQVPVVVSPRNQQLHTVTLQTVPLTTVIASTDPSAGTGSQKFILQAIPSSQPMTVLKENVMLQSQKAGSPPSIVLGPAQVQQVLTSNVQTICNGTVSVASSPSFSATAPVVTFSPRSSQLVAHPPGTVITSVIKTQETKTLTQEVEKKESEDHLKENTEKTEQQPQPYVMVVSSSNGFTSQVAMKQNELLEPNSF
SPIB, sequence (Q01892 whole entry): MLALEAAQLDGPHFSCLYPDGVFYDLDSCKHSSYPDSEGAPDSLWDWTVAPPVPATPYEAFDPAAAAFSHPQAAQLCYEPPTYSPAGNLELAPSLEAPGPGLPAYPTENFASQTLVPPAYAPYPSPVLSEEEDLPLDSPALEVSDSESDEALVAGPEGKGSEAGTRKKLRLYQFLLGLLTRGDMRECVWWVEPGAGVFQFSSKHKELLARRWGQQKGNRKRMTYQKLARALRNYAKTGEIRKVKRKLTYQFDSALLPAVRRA
ETV1, sequence (P50549 whole entry): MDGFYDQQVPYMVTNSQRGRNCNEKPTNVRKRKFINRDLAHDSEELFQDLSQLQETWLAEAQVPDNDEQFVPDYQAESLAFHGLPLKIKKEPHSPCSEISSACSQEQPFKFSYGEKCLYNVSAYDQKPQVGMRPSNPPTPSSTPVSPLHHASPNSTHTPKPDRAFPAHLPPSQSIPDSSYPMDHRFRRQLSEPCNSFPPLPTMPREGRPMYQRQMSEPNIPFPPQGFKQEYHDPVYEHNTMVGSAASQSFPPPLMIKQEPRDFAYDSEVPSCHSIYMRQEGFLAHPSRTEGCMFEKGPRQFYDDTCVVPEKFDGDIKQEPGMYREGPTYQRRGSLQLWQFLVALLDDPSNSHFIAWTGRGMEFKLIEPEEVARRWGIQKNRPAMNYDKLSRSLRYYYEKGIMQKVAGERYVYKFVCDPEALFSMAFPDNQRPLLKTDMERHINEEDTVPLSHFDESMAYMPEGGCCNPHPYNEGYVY

CAGCCT: the binding signal with ELK1 is 1.11 fold enrichment (6-mer frequency, TF over GST control); in the assay with GABPA, 1.09 fold enrichment (6-mer frequency, TF over GST control); with ELF1 it was 1.06 fold enrichment (6-mer frequency, TF over GST control); with SPIB, 1.09 fold enrichment (6-mer frequency, TF over GST control); with FEV it was 1.02 fold enrichment (6-mer frequency, TF over GST control); with ETV5 it was 1.04 fold enrichment (6-mer frequency, TF over GST control). Also, the binding signal is 1.12 fold enrichment (6-mer frequency, TF over GST control) with ELF4; 1.01 fold enrichment (6-mer frequency, TF over GST control) with ELK4; 1.02 fold enrichment (6-mer frequency, TF over GST control) in the assay with ETV1; 1.1 fold enrichment (6-mer frequency, TF over GST control) with ERF; 1.02 fold enrichment (6-mer frequency, TF over GST control) with ETV3L; 1.13 fold enrichment (6-mer frequency, TF over GST control) in the assay with ETV7.
